This passage reports PBM binding z-score results from the supplement of paper PMC6555819.

What all share (experiment): PBM binding z-score (relative to random genomic background probes); higher = stronger binding; sequences stand for … in GC…GCGATTGACAGCGTAGAATGAAGG
Experiment [1] deals with FXR:RXRa (NR concentration 270 nM, RXRa partner concentration 90 nM). Summed up: (§1)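 Custom Agilent 4×180K protein-binding microarrays carried double-stranded probes. Their 34-nt variable regions held direct-repeat seeds, single-nucleotide variants, half-site ablations and random human genomic background sequences. Arrays were incubated 1 h with ligand-free nuclear receptor dimers in PBS pH 7.4, 2% milk, 0.02% Triton X-100, 1 mM DTT, 0.2 mg/mL BSA and 0.4 mg/ml salmon testes DNA. Antibodies against each partner (one per run) detected binding, and scanned fluorescence was regression-normalized. Binding z-scores use random background probes as reference.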

Experiment [2] relates to LXRa:RXRa (NR concentration 270 nM, RXRa partner concentration 90 nM). The method in brief:
as §1

Experiment [3] relates to LXRa homodimer (NR concentration 270 nM). The method in brief: as §1
Experiment [4] deals with LXRb:RXRa (NR concentration 270 nM, RXRa partner concentration 90 nM). Summed up: as §1
Experiment [5] deals with LXRb homodimer (NR concentration 270 nM). The method in brief:
as §1

In experiment [6] the test system is PPARa:RXRa (NR concentration 270 nM, RXRa partner concentration 90 nM). Summed up: as §1
Experiment [7] concerns PPARg:RXRa (NR concentration 180 nM, RXRa partner concentration 90 nM). The method in brief: as §1
The subject of experiment [8] is PPARg:RXRa 270nM:90nM, anti-RXR (NR concentration 270 nM, RXRa partner concentration 90 nM). Summed up: as §1
In experiment [9] the test system is PPARg:RXRa 30nM:10nM, anti-RXR (NR concentration 30 nM, RXRa partner concentration 10 nM). Summed up:
as §1

The subject of experiment [10] is PPARg:RXRa 90nM:30nM, anti-RXR (NR concentration 90 nM, RXRa partner concentration 30 nM). Summed up: as §1
Experiment [11] relates to PPARg:RXRa DBDmut IVT, anti-RXR (DBD mutation: RXRa K156A/R161A, NR concentration 270 nM, RXRa partner concentration 90 nM). Summed up:
as §1

Experiment [12] relates to PPARg:RXRa IVT, anti-PPARg (NR concentration 270 nM, RXRa partner concentration 90 nM). Summed up: as §1
Experiment [13] relates to PPARg DBDmut:RXRa IVT, anti-PPARg (DBD mutation: PPARg1 K132A/R137A, NR concentration 270 nM, RXRa partner concentration 90 nM). Summed up: as §1
Experiment [14] concerns PPARg DBDmut IVT, anti-PPARg (DBD mutation: PPARg1 K132A/R137A, NR concentration 270 nM). The method in brief:
as §1

For experiment [15], the system named is PPARg homodimer (NR concentration 180 nM). The method in brief:
as §1

Experiment [16] deals with PXR:RXRa (NR concentration 270 nM, RXRa partner concentration 90 nM). The method in brief:
as §1

For experiment [17], the system named is PXR homodimer (NR concentration 270 nM). The method in brief: as §1
Experiment [18] has as its system RARa:RXR (NR concentration 270 nM, RXRa partner concentration 90 nM). Summed up: as §1
Experiment [19] deals with RARa homodimer (NR concentration 270 nM). Summed up: as §1
Experiment [20] concerns RARb:RXRa (NR concentration 270 nM, RXRa partner concentration 90 nM). The method in brief: as §1

Regarding ATACCATGGTGATCGTGAGGTCGTTGATACTAAC, the PBM binding z-score in experiment [1] is 0.952; in experiment [2], 0.604; in experiment [3], 0.284; in experiment [4], 1.08; in experiment [5], -0.16; in experiment [6], 0.884. Also, the PBM binding z-score in experiment [7] was 0.301; in experiment [8], -0.0472; in experiment [9] it was 0.115; in experiment [10], 0.0761; in [11], -0.0684; in [12], 0.0915. Also, the PBM binding z-score in experiment [13] was -0.0138; in experiment [14], 0.737; in [15], 0.319; in experiment [16], 1.75; in experiment [17], 1.17; in [18], 1.27. Moreover, the PBM binding z-score in experiment [19] is -0.088; in experiment [20], 0.235.
Turning to AATACAGGGTCATCGTAGGCCAGAGTGCGCACAG, the PBM binding z-score in [1] was 7.13; in [2], 6.46; in [3], 2.47; in experiment [4], 4.75; in experiment [5], 1.07; in experiment [6], 5.99. In addition, the PBM binding z-score is 6.7 in experiment [7]; 6.16 in [8]; 2.72 in [9]; 4.73 in experiment [10]; 2.61 in [11]; 4.22 in experiment [12]. The PBM binding z-score in experiment [13] was found to be 1.07; in experiment [14], 1.13; in experiment [15] it was 1.9; in experiment [16] it was 4.97; in experiment [17] it was 0.782; in [18], 4.82. The PBM binding z-score in experiment [19] came out at 0.464; in [20] it was 4.48.
Consider TGTTGTAGATCAGCAGGTTAAGAAAGCTGGCCAA, for which the PBM binding z-score was -0.297 in [1]; -0.297 in [2]; -0.591 in experiment [3]; -0.397 in [4]; -0.822 in experiment [5]; -0.205 in experiment [6]. In addition, the PBM binding z-score is -0.588 in [7]; 0.116 in [8]; -0.287 in [9]; -0.0252 in experiment [10]; -1.12 in experiment [11]; -0.254 in [12]. Further, the PBM binding z-score in experiment [13] was -0.00533; in experiment [14], -1.02; in [15], -0.701; in experiment [16], -0.454; in [17], -0.604; in [18], -0.71. The PBM binding z-score in experiment [19] is -0.587; in experiment [20] it was -0.157.
Regarding AGAACGAGGGCAATGACTTGATAGCACGGGTGGC, the PBM binding z-score in experiment [1] is 0.827; in experiment [2] it was 0.481; in experiment [3] it was -0.243; in [4], -0.0938; in experiment [5] it was -0.458; in [6], 1.43. The PBM binding z-score in [7] stood at 1.71; in [8], 0.813; in experiment [9] it was 0.00433; in experiment [10] it was 0.55; in experiment [11], 3.17; in [12], 2.49. The PBM binding z-score in experiment [13] was 0.669; in experiment [14], -0.215; in [15], 0.348; in [16], 0.345; in [17], 0.000958; in [18] it was 0.436. The PBM binding z-score in experiment [19] is -0.218; in [20] it was 2.11.
Turning to GATACAGGGTTAGCTAGAGGCCAGAGTATGGAAA, the PBM binding z-score in experiment [1] was 0.0111; in [2] it was 0.711; in experiment [3], -0.451; in experiment [4] it was 0.181; in experiment [5] it was -0.961; in [6], 0.87. Besides, the PBM binding z-score in [7] was 0.379; in experiment [8], 0.0848; in experiment [9] it was -0.37; in [10], -0.205; in experiment [11], -0.257; in experiment [12], 0.231. Moreover, the PBM binding z-score in experiment [13] is -0.237; in [14], -1.22; in [15] it was 0.107; in [16], 0.293; in [17], -0.052; in experiment [18], 0.625. The results for the PBM binding z-score in experiment [19] and in [20] were -0.595 and 1.07, respectively.
On to CCGACTGGCGCAAAGGTTACCATACTCAGTACGA, for which the PBM binding z-score in [1] was 0.725; in experiment [2], 1.29; in [3], -0.0542; in experiment [4], 1.78; in [5], -0.938; in experiment [6], 3.45. For the same sequence, the PBM binding z-score in [7] stood at 5.96; in [8], 6.74; in experiment [9], 4.81; in [10], 6.59; in [11], 0.771; in experiment [12], 2.5. Besides, the PBM binding z-score is -1.09 in [13]; -0.747 in experiment [14]; 0.747 in experiment [15]; 1.7 in [16]; -0.233 in experiment [17]; 2.04 in experiment [18]. Besides, the values for the PBM binding z-score in experiment [19] and in experiment [20] were -0.0622 and 1.75, respectively.
With TCTGCTAGGTCAACGATGGTCAGCCAATCTGCTA, the PBM binding z-score in experiment [1] was 3.5; in experiment [2], 2.9; in experiment [3], -0.0342; in experiment [4] it was 1.57; in experiment [5], -0.0158; in experiment [6], 3.17. Besides, the PBM binding z-score in experiment [7] came out at 2.73; in experiment [8], 3.17; in experiment [9], 1.79; in [10], 2.48; in experiment [11], 4.18; in experiment [12], 4.29. The PBM binding z-score was 0.0146 in experiment [13]; -0.247 in experiment [14]; 1.87 in [15]; 1.6 in experiment [16]; -0.979 in [17]; 2.02 in experiment [18]. Besides, the PBM binding z-score was -0.83 in [19] and 4.26 in experiment [20].
